# Records with an inconclusive call do not appear. Active and inactive are the calls of the source. The call rests on the fitted dose curve; in most records, active means well fitted activation curve with a large enough effect; inconclusive means small, poorly fitted or top-dose-only effect; inactive means flat fitted curve, though single readings scatter.
# Assay: qHTS assay to identify small molecule phospholipidosis (PLD) inducers (AID 1259344)
# Conditions: HepG2 phospholipidosis, LipidTOX Red imaging, 24 h; series mostly up to 38.3 µM; PLD induction: at the top concentration
# Source text: National Center for Advancing Translational Sciences [NCATS]
# Drug-induced Phospholipidosis (PLD) caused by cationic amphiphilic drugs is characterized by the appearance of unicentric or multicentric-lamellar bodies when viewed under electron microscope. Electron microscopy is the gold standard method for PLD detection, however, this method is time-consuming and labor intensive, making it unsuitable for evaluating a large set of compounds. A cell-based phospholipidosis assay has been developed using the LipidTox reagent in HepG2 cells and miniaturized into a 1536-well plate format. Drug induced phospholipid accumulation is stained with the LipidTox dyes in red color which then is determined using an automated high content screening system.
# HepG2 cells are dispensed at 900 cells/3 uL/well into Collagen I-coated 1536-well black-wall/clear-bottom assay plates (Greiner Bio-One, Monroe, NC) using the Multidrop Combi 8 channel dispenser (Thermo Fisher, Waltham, MA, USA). The assay plates are incubated at 37 C for 4 hours to allow the cell attachment. 3 uL of 1:500 LipidTOX Red dye is added using the dispenser, and then 23 nL compounds are added via a Wako Pintool station (Wako Automation, San Diego, CA). Amiodarone, a known PLD inducer, was used as a positive control and DMSO was used as a negative control. The assay plates were then incubated at 37 C for 24 hours.
# For fixations, 4 uL of 8% paraformaldehyde fixative solution containing 10 ug/mL Hoechst 33342 in Dulbecco's phosphate-buffered saline (DPBS) is added using a Kalypsys washer/dispenser (Kalypsys, San Diego, CA, USA). After incubation at room temperature for 30 min, the assay plates are washed once with DPBS using a Kalypsys washer/dispenser. The assay plates are then sealed and stored at 4 C before imaging. The fluorescence intensities (595 nm excitation, 615 nm emission for LipidTOX; 352 nm excitation, 461 nm emission for Hoechst 33342) are measured using an ImageXpress Micro Widefield High Content Screening System (Molecular Devices, Sunnyvale, CA, USA) with a 20x Plan Fluor objective. Images are acquired for one site in each well and analyzed with the MetaXpress software (Molecular Devices) using the Transfluor module. Several algorithmic outputs, such as pit count per well, pit count per cell, pit integrated intensity per well, and pit integrated intensity per cell, are used for quantitative image analysis for PLD.
# On the % scale 0 is the no-effect control and ±100 the full control effect.
SMILES,PLD induction,outcome
CC(C)NNC(=O)c1ccncc1,-0.463% (inactive),–
NC(=O)N1c2ccccc2CC(=O)c2ccccc21,0.66% (inactive),–
CC(C)COC(=O)c1ccc(N)cc1,-0.0636% (inactive),–
Cc1ccc(C(=O)Nc2ccc(S(=O)(=O)O)c3cc(S(=O)(=O)O)cc(S(=O)(=O)O)c23)cc1NC(=O)c1cccc(NC(=O)Nc2cccc(C(=O)Nc3cc(C(=O)Nc4ccc(S(=O)(=O)O)c5cc(S(=O)(=O)O)cc(S(=O)(=O)O)c45)ccc3C)c2)c1,-0.357% (inactive),–
CC(=O)OCC(=O)[C@@]1(O)[C@H](C)C[C@H]2[C@@H]3CCC4=CC(=O)C=C[C@]4(C)[C@@]3(F)[C@@H](O)C[C@@]21C,–,inactive
C[C@@H]1CCC[C@H](C)N1,0.357% [at 15.5 µM] (inactive),–
CCC(C)(CN(C)C)OC(=O)c1ccccc1 (stereo not given),-0.717% [at 15.5 µM] (inactive),–
CC(=O)Nc1ccc(OCC(O)CNC(C)C)cc1 (stereo not given),-0.202% (inactive),–
CN1CC(=O)N/C1=N/C(=O)Nc1cccc(Cl)c1,–,inactive
CC(=O)N1C[C@H](O)C[C@H]1C(=O)O,-0.551% (inactive),–
NCCCC(N)(C(=O)O)C(F)F (stereo not given),-0.123% (inactive),–
CO/N=C(\C(=O)N[C@@H]1C(=O)N2C(C(=O)O)=C(CSc3nc(=O)c(O)nn3C)CS[C@H]12)c1csc(N)n1,0.51% (inactive),–
N[C@H](C(=O)O)[C@@H](O)c1ccc(O)c(O)c1,6.78% (inactive),–
CN(C)C(=O)Oc1ccc[n+](C)c1,-1.17% (inactive),–
c1ccc2sc(SN3CCOCC3)nc2c1,-0.794% (inactive),–
CN1[C@@H]2CC[C@H]1CC(OC(=O)C(O)c1ccccc1)C2 (stereo not given in full),–,inactive
C[N+](C)(CCOc1ccccc1)Cc1cccs1,-2.67% (inactive),–
CCOC(=O)OC(C)OC1=C(C(=O)Nc2ccccn2)N(C)S(=O)(=O)c2ccccc21 (stereo not given),0.186% (inactive),–
C[N+]12CCC(CC1)C(OC(=O)C(O)(c1ccccc1)c1ccccc1)C2 (stereo not given),0.0447% [at 15.5 µM] (inactive),–
COc1cc(C(=O)OC(COCCC(C)C)CN2CCOCC2)cc(OC)c1OC (stereo not given),-6.88% (inactive),–

SMILES,PLD induction,outcome
O=C(CO)[C@@H](O)[C@H](O)[C@@H](O)CO,-0.058% (inactive),–
CC(=O)NC(=O)c1ccccc1O,-0.56% (inactive),–
Nc1c2c(nc3c1CCC3)CCCC2,-0.246% (inactive),–
CCCc1ncc(C[n+]2ccccc2C)c(N)n1,-0.94% [at 15.5 µM] (inactive),–
COc1c(N2CCNC(C)C2)c(F)cc2c(=O)c(C(=O)O)cn(C3CC3)c12 (stereo not given),-0.16% (inactive),–
CCN[C@@H]1C[C@H](N)[C@@H](OC2OC(CN)=CCC2N)[C@H](O)[C@H]1O[C@H]1OC[C@](C)(O)[C@H](NC)[C@H]1O (stereo not given in full),-0.0107% (inactive),–
Nc1ccn([C@@H]2O[C@H](CO)[C@@H](O)C2O)c(=O)n1 (stereo not given in full),-1.05% (inactive),–
COC(=O)C1=C(C)NC(C)=C(C(=O)OC(C)C)C1c1cccc2nonc12 (stereo not given),2.94% [at 15.5 µM] (inactive),–
NCCCC[C@H](N[C@@H](CCc1ccccc1)C(=O)O)C(=O)N1CCC[C@H]1C(=O)O,0.462% [at 15.5 µM] (inactive),–
C[C@H]1C[C@H]2[C@@H]3CCC4=CC(=O)C=C[C@]4(C)[C@H]3C(=O)C[C@]2(C)[C@@]1(O)C(=O)CO,2.13% [at 7.66 µM] (inactive),–
CCCCc1nc(Cl)c(CO)n1Cc1ccc(-c2ccccc2-c2nn[nH]n2)cc1,1.37% (inactive),–
CCCCCC(C)N (stereo not given),-0.712% (inactive),–
CCC1C(=O)OCC1Cc1cncn1C (stereo not given),-0.657% (inactive),–
C[N+]1(C)CCCC(OC(=O)C(O)(c2ccccc2)c2ccccc2)C1 (stereo not given),-0.292% [at 15.5 µM] (inactive),–
Cc1cccc(C)c1NC(=O)CC12CCCN1CCC2,0.224% (inactive),–
COc1cc(C(=O)NCc2ccc(OCCN(C)C)cc2)cc(OC)c1OC,-0.599% [at 15.5 µM] (inactive),–
NS(=O)(=O)Cc1noc2ccccc12,-1% (inactive),–
CC(=O)Oc1cccc(C)c1,-0.311% (inactive),–
CC[N+](C)(CC)CCOC(=O)C1c2ccccc2Oc2ccccc21,-0.65% (inactive),–
CCOc1ccc2nc(S(N)(=O)=O)sc2c1,-1.32% (inactive),–

# Reference: PubChem BioAssay (Tox21)
